Laboratory results taken from the supplement of paper PMC10646978.
± gives the standard deviation.

What was measured:
Settings in all cases: modulator concentration 10 µM
[1] = test system: RAW-Dual (murine macrophage reporter line); assay: NF-kB reporter (SEAP) activity fold change vs agonist alone; higher = enhanced NF-kB activity
How it was run: (§1)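 RAW-Dual murine macrophage reporter cells were plated at 50 000 per well in 384-well plates, pin-transferred compound to 10 μM final, and pre-incubated for 1 hour at 37 °C before a PRR agonist was added and the cells incubated overnight. NF-κB activity was read from supernatant SEAP with QUANTI-Blue at 620 nm absorbance, and IRF activity from Lucia luciferase with QUANTI-Luc by luminescence. Each signal was expressed as fold change by dividing by the mean agonist-only control on the same plate. Two replicate plates were averaged, with errors obtained by propagation.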

[2] = test system: RAW-Dual (murine macrophage reporter line); assay: IRF reporter (Lucia luciferase) activity fold change vs agonist alone; higher = enhanced IRF activity
How it was run: as §1

[3] = test system: RAW-Dual (murine macrophage reporter line); assay: viability score (confluency relative to resting cells, overnight) (fraction); higher = more viable, active = viable (0.7 or more)
How it was run: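 RAW-Dual macrophages in 384-well plates were treated overnight with compound at 10 μM final. IncuCyte imaging recorded confluency, and IncuCyte software built two confluency masks across every imaged well. The viability score expresses confluency relative to resting cells and was judged against a cutoff, which a compound met only if both masks exceeded 70% of resting cells.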

[4] = agonist: CpG ODN 1826 0.5 ug/mL

SMILES	NF-kB reporter [1, 4]	NF-kB reporter ([1]; agonist: LPS 0.1 ug/mL)	NF-kB reporter ([1]; agonist: MPLA […])	IRF reporter ([2]; agonist: 3'3'-cGAMP 10 ug/mL)	IRF reporter ([2]; agonist: LPS 0.1 ug/mL)	IRF reporter ([2]; agonist: MPLA […])	viability score [3]
CCN(CC)c1ccc(C=NN2C(=O)c3ccccc3C2=O)cc1	1.05 ± 0.088	1.08 ± 0.07	1.01 ± 0.061	0.827 ± 0.04	1.05 ± 0.1	1.11 ± 0.15	0.994 (active)
Cn1ncc(Cl)c1-c1cc(C(=O)N[C@H](CN)Cc2cccc(F)c2)sc1Cl	0.833 ± 0.2	1.54 ± 0.11	1.64 ± 0.17	0.69 ± 0.026	1.55 ± 0.21	1.79 ± 0.33	0.647 (inactive)
COCCN(CCOC)C(=O)Cc1csc2nc(-c3ccc(F)cc3)cn12	1.1 ± 0.27	0.966 ± 0.084	0.949 ± 0.067	0.947 ± 0.064	1.09 ± 0.15	1.31 ± 0.24	0.653 (inactive)
O=C(C=Cc1ccc(Cl)c(Cl)c1)c1ccc2ccccc2c1O	1.09 ± 0.1	1.06 ± 0.07	0.935 ± 0.085	0.96 ± 0.041	1.57 ± 0.23	1.25 ± 0.077	1.01 (active)
O=C(Oc1ccc2ccccc2c1)c1ccccc1	0.981 ± 0.055	1.06 ± 0.11	1.04 ± 0.066	0.906 ± 0.06	1.27 ± 0.12	1.12 ± 0.11	0.975 (active)
CCc1cccc2c3c([nH]c12)C(CC)(CC(=O)O)OCC3 (configuration not stated) [Prestw-231]	0.957 ± 0.25	0.995 ± 0.066	1.19 ± 0.15	0.926 ± 0.039	1.24 ± 0.15	1.32 ± 0.24	0.989 (active)
COc1cc(CNC2CCCc3ccccc32)cc(OC)c1OC (configuration not stated)	0.878 ± 0.074	1.02 ± 0.095	0.982 ± 0.04	0.865 ± 0.056	1.05 ± 0.087	0.972 ± 0.15	0.992 (active)
C#Cc1cccc(Nc2ncnc3cc(OCCOC)c(OCCOC)cc23)c1	0.819 ± 0.051	1.1 ± 0.092	0.945 ± 0.05	0.948 ± 0.055	1.05 ± 0.16	1.13 ± 0.3	0.993 (active)
O=C(Cc1ccc(F)cc1F)N1CCC(n2c(=O)[nH]c3ccccc3c2=O)CC1	1.01 ± 0.06	1.15 ± 0.088	0.997 ± 0.026	0.878 ± 0.033	1.07 ± 0.061	1.03 ± 0.12	1 (active)
Cc1ccc(S(=O)(=O)Nc2cc(-c3c(O)ccc4ccccc34)c(O)c3ccccc23)cc1	0.941 ± 0.073	0.994 ± 0.076	1.16 ± 0.11	0.337 ± 0.015	0.808 ± 0.047	0.611 ± 0.075	0.956 (active)
CC(C=CC1=C(C)CCCC1(C)C)=CC=CC(C)=CC(=O)O	1.29 ± 0.11	0.943 ± 0.078	1.01 ± 0.1	0.568 ± 0.031	1.1 ± 0.14	0.904 ± 0.19	0.986 (active)
CC(C)CCn1c(COc2ccccc2)nc2ccccc21	0.892 ± 0.067	1.02 ± 0.078	0.995 ± 0.028	0.914 ± 0.033	1.04 ± 0.048	1.09 ± 0.1	0.999 (active)
Cc1ccc(NS(=O)(=O)c2cc3c4c(cccc4c2)C(=O)NC3=O)cc1C	0.535 ± 0.034	0.381 ± 0.03	0.875 ± 0.025	0.532 ± 0.033	0.908 ± 0.092	0.815 ± 0.14	0.802 (active)
CNCCCN1c2ccccc2CCc2ccccc21.Cl	0.462 ± 0.11	1.14 ± 0.11	1.54 ± 0.1	0.45 ± 0.017	1.46 ± 0.2	1.88 ± 0.19	0.951 (active)
CCCC(C(=O)OCCN(CC)CC)(c1ccccc1)c1ccccc1.Cl	0.851 ± 0.066	0.924 ± 0.11	0.978 ± 0.084	0.972 ± 0.055	1.03 ± 0.27	1.03 ± 0.39	1.02 (active)
C#CCCCCCCCCCCCC(=O)CC(O)COC(C)=O (configuration not stated)	0.822 ± 0.073	0.338 ± 0.034	0.808 ± 0.022	0.176 ± 0.019	0.878 ± 0.098	0.81 ± 0.15	0.849 (active)
C=CC(C)(O)CCC=C(C)C (configuration not stated)	0.988 ± 0.085	0.841 ± 0.062	0.999 ± 0.11	1.01 ± 0.038	1.22 ± 0.16	1.34 ± 0.28	1.03 (active)
Cc1nonc1OC(C)CNc1ccc([N+](=O)[O-])cc1 (configuration not stated)	0.989 ± 0.078	1.01 ± 0.083	1.14 ± 0.089	0.84 ± 0.11	0.995 ± 0.1	0.843 ± 0.15	0.998 (active)
CN1CCN2c3ccccc3Cc3ccccc3C2C1.Cl (configuration not stated)	1 ± 0.14	1.07 ± 0.34	0.835 ± 0.058	0.68 ± 0.032	1.32 ± 0.3	1.2 ± 0.13	0.307 (inactive)
O=C1C(N2CCC(O)C2)CCN1CC(F)(F)F (configuration not stated)	0.992 ± 0.12	1.04 ± 0.1	0.876 ± 0.086	1.03 ± 0.053	1.22 ± 0.079	1.24 ± 0.15	1.01 (active)
COc1cccc(-c2ccc(NC(=O)C3=C(C(=O)O)CCC3)c(F)c2)c1	0.954 ± 0.25	0.806 ± 0.088	1.01 ± 0.088	2.42 ± 0.23	2.04 ± 0.35	1.38 ± 0.24	0.91 (active)
CC12CC3CC(C)(C1)CC(N)(C3)C2.Cl	0.831 ± 0.1	0.892 ± 0.086	0.855 ± 0.074	1.24 ± 0.056	1.2 ± 0.099	1.14 ± 0.095	0.978 (active)
CC(=O)N1CC(c2ccc(OC(C)C)cc2)CC1=O (configuration not stated)	1.07 ± 0.23	1.04 ± 0.084	0.961 ± 0.088	1.05 ± 0.03	1.22 ± 0.15	1.36 ± 0.16	0.999 (active)
COC(=O)C1=C(C)NC(=O)CC1c1cc([N+](=O)[O-])ccc1Cl (configuration not stated)	0.933 ± 0.055	0.986 ± 0.11	0.955 ± 0.058	0.966 ± 0.032	1.16 ± 0.099	0.994 ± 0.24	0.988 (active)
O=C(NNC(=O)c1sc2cc(F)ccc2c1Cl)Nc1ccc(Cl)cc1	1.02 ± 0.081	0.995 ± 0.086	1.05 ± 0.053	0.926 ± 0.15	1.02 ± 0.048	1.12 ± 0.091	1 (active)
CCOC(=O)C1=C(C)NC(C)=C(C(=O)OCC)C1c1ccc(F)cc1	0.796 ± 0.067	0.729 ± 0.059	1.8 ± 0.067	1.05 ± 0.037	0.987 ± 0.059	4.4 ± 0.55	0.244 (inactive)
